Results from the supplement of paper PMC10849652.
Of roughly 7,900 targets only a part is listed; those with a hit were picked by preference. About 0.6% of all pairs of compound and target were hits.

How the values were obtained:
Assay in all cases: log2 fold change, soluble protein after heating vs DMSO (PISA); higher = thermal stabilisation; K562 cells, 10 uM, 30 min; active = over 0.2 and 3.5 SD of the protein, either way, in both replicates (recomputed)
[1] = compound: Cc1ccc(NC(=O)c2ccc(CN3CC[C@H](N(C)C)C3)c(C(F)(F)F)c2)cc1Nc1nccc(-c2cncnc2)n1 [bafetinib]
Procedure, shortened: (§1)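 K562 cells at 2×10^6 cells/mL were treated for 30 min with 10 μM compound, and aliquots were heated for 3 min over 48°C-58°C before pooling. Extraction used PBS with 0.5% NP-40 at 4°C, and soluble protein was the supernatant after 21,000xg for 90 min, measured by TMTpro 16plex LC-MS/MS with channel sums equalised. Thermal stability values, relative to control samples and from duplicates, are log2 fold changes.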

[2] = compound: Cc1cccc(CC(=O)N2CCc3c2ccc(-c2cn(C)c4ncnc(N)c24)c3F)n1
Procedure, shortened: as §1

[3] = compound: Cc1cn(-c2cc(NC(=O)c3ccc(C)c(Nc4nccc(-c5cccnc5)n4)c3)cc(C(F)(F)F)c2)cn1 [nilotinib]
Procedure, shortened: as §1

[4] = compound: Cc1nc(Nc2n[nH]c3c2CN(C(=O)N[C@H](CN(C)C)c2ccccc2)C3(C)C)c2sccc2n1
Procedure, shortened: as §1

[5] = compound: Cc1nc(Nc2ncc(C(=O)Nc3c(C)cccc3Cl)s2)cc(N2CCN(CCO)CC2)n1 [dasatinib]
Procedure, shortened: as §1

[6] = compound: Cc1ncc(-c2ccnc(Nc3ccc(S(C)(=O)=O)cc3)n2)n1C(C)C
Procedure, shortened: as §1

[7] = compound: Cn1cc(-c2ccc3c(c2)CCN3C(=O)Cc2cccc(C(F)(F)F)c2)c2c(N)ncnc21
Procedure, shortened: as §1

[8] = compound: Cn1cc(-c2ccc3nnc(C(F)(F)c4ccc5ncccc5c4)n3n2)cn1
Procedure, shortened: as §1

[9] = compound: Cn1cncc1[C@@](N)(c1ccc(Cl)cc1)c1ccc2c(c1)c(-c1cccc(Cl)c1)cc(=O)n2C [tipifarnib]
Procedure, shortened: as §1

[10] = compound: FC(F)(F)c1ccc(/C=C/c2nc(COc3ccc(CCCCn4ccnn4)cc3)co2)cc1 [mubritinib]
Procedure, shortened: as §1

[11] = compound: NC(=O)Nc1cc(-c2cccc(F)c2)sc1C(=O)N[C@H]1CCCNC1
Procedure, shortened: as §1

[12] = compound: NC(=O)c1cnc(N[C@@H]2CCCC[C@@H]2N)nc1Nc1cccc(-n2nccn2)c1
Procedure, shortened: as §1

[13] = compound: NC1(c2ccc(-c3nc4ccn5c(=O)[nH]nc5c4cc3-c3ccccc3)cc2)CCC1
Procedure, shortened: as §1

[14] = compound: NCC(=O)Nc1ccc(-n2nc(C(F)(F)F)cc2-c2ccc3c(ccc4ccccc43)c2)cc1
Procedure, shortened: as §1

[15] = compound: Nc1ccccc1NC(=O)c1ccc(CNC(=O)OCc2cccnc2)cc1 [entinostat]
Procedure, shortened: as §1

[16] = compound: O=C(CCCCCCC(=O)Nc1ccccc1)NO [vorinostat]
Procedure, shortened: as §1

[17] = compound: O=C(CCCCCCNC(=O)c1cnc(N(c2ccccc2)c2ccccc2Cl)nc1)NO [citarinostat]
Procedure, shortened: as §1

[18] = compound: O=C(O)c1ccc2c(c1)nc(Nc1cccc(Cl)c1)c1ccncc12 [silmitasertib]
Procedure, shortened: as §1

[19] = compound: O=C1NC(=O)C(c2cnc3ccccn23)=C1c1cn2c3c(cc(F)cc13)CN(C(=O)N1CCCCC1)CC2
Procedure, shortened: as §1

[20] = compound: c1cc(OCCN2CCCCC2)cc(-c2n[nH]c3ccc(-c4nnc[nH]4)cc23)c1
Procedure, shortened: as §1

Measured: log2 fold change

PEX13 (UniProt Q92968)
UniProt Q92968, sequence (Q92968 whole entry, looked up): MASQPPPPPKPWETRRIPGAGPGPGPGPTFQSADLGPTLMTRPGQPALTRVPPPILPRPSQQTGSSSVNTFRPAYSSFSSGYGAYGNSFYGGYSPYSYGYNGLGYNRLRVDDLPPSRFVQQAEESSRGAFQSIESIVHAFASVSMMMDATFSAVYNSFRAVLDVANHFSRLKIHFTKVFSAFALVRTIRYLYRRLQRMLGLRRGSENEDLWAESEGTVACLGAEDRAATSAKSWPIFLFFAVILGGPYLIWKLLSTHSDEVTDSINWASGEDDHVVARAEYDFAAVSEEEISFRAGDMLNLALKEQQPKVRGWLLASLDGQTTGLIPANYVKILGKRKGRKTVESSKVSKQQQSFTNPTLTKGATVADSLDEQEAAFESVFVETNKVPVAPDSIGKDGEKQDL
inactive: [1] -0.159 | [2] 0.106 | [3] -0.046 | [4] 0 | [5] 0.014 | [6] 0.035 | [7] -0.071 | [8] -0.075 | [9] -0.027 | [10] 0.042 | [11] -0.03 | [12] -0.086 | [13] -0.101 | [14] -0.034 | [15] -0.051 | [16] -0.195 | [17] 0.023 | [18] 0.025 | [19] 0.026 | [20] -0.015

PRPF40A (UniProt O75400)
UniProt O75400, sequence (O75400 whole entry, looked up): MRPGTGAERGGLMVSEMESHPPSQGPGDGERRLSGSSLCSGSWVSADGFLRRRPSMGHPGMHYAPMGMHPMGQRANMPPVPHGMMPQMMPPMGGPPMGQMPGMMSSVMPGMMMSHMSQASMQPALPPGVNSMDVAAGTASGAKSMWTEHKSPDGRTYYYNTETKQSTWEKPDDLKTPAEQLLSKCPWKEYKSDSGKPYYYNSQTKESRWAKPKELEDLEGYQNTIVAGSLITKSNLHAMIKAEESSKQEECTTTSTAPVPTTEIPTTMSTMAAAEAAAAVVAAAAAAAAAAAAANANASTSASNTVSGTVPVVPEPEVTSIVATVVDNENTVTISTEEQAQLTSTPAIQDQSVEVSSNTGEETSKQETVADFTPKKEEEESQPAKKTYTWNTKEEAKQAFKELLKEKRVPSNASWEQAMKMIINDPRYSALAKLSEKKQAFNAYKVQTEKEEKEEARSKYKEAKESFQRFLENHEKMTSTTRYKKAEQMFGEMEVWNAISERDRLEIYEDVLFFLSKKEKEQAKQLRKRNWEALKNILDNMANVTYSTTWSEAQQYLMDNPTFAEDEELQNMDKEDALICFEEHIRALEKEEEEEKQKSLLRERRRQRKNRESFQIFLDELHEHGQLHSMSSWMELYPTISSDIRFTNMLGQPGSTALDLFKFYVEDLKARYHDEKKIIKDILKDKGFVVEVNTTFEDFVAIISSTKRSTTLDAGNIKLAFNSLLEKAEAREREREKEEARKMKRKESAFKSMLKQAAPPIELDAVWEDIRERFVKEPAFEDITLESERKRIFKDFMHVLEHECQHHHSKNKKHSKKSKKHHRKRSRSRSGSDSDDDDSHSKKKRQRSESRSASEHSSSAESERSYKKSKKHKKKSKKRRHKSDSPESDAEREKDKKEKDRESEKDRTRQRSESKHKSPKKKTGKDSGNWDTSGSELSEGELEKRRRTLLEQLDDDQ
inactive: [1] -0.014 | [2] 0.005 | [3] -0.085 | [4] -0.058 | [5] -0.05 | [6] -0.135 | [7] 0.082 | [8] 0.048 | [9] 0.045 | [10] -0.013 | [11] -0.014 | [12] -0.001 | [13] 0 | [14] -0.062 | [15] 0.114 | [16] 0.048 | [17] 0.079 | [18] -0.038 | [19] 0.003 | [20] -0.067

PSMB6 (UniProt P28072)
UniProt P28072, sequence (P28072 whole entry, looked up): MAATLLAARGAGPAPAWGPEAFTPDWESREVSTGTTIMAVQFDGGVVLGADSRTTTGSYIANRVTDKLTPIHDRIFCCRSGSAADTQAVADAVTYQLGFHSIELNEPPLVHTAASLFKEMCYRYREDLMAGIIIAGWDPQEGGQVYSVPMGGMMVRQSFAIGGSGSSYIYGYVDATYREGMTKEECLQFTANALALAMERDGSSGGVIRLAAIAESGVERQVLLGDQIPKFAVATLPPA
inactive: [1] 0.06 | [2] -0.053 | [3] 0.028 | [4] 0.049 | [5] 0.098 | [6] -0.011 | [7] -0.068 | [8] -0.027 | [9] 0.125 | [10] -0.014 | [11] 0.024 | [12] 0.006 | [13] 0.046 | [14] 0.044 | [15] -0.054 | [16] -0.093 | [17] -0.046 | [18] -0.004 | [19] 0.044 | [20] -0.034

PRPF38B (UniProt Q5VTL8)
UniProt Q5VTL8, sequence (Q5VTL8 whole entry, looked up): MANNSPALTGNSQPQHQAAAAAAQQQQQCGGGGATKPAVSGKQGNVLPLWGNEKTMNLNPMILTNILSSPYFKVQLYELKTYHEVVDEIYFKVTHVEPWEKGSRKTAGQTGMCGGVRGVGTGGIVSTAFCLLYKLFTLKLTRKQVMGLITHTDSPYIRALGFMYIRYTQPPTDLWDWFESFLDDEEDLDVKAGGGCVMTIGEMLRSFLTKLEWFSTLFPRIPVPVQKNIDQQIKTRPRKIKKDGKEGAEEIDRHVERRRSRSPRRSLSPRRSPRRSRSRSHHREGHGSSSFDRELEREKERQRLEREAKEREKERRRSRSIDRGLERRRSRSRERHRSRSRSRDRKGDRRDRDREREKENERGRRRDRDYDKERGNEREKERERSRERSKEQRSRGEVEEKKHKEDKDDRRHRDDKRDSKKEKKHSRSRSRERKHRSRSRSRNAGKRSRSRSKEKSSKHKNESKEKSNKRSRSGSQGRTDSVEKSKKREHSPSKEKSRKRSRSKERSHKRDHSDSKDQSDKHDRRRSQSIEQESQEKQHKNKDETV
inactive: [1] -0.016 | [2] -0.015 | [3] 0.049 | [5] -0.022 | [6] -0.008 | [7] 0.012 | [8] -0.04 | [9] -0.067 | [10] 0.004 | [11] -0.199 | [12] -0.019 | [13] 0.017 | [14] -0.203 | [15] 0.006 | [16] 0.033 | [17] 0.028 | [18] -0.246 | [19] -0.006 | [20] -0.19
active: [4] -1.9

PRKAB2 (UniProt O43741)
UniProt O43741, sequence (O43741 whole entry, looked up): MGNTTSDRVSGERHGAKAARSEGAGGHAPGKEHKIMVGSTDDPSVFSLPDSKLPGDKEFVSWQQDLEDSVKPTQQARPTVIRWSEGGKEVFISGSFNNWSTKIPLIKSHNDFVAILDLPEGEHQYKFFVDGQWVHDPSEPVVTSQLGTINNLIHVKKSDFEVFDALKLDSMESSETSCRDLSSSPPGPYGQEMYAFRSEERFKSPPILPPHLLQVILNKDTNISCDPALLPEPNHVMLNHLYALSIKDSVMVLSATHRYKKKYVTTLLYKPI
inactive: [1] 0.027 | [2] -0.01 | [3] -0.022 | [4] -0.184 | [5] -0.16 | [6] 0.082 | [7] 0.142 | [8] -0.034 | [9] -0.046 | [10] -0.02 | [11] 0.204 | [12] 0.248 | [13] -0.077 | [14] 0.162 | [15] 0.186 | [16] 0.099 | [17] -0.1 | [18] 0.031 | [19] 0.121 | [20] -0.47

PRMT7 (UniProt Q9NVM4)
inactive: [1] -0.114 | [2] -0.086 | [3] -0.002 | [4] -0.047 | [5] -0.213 | [6] -0.01 | [7] -0.038 | [8] 0.124 | [9] -0.116 | [10] 0.092 | [11] 0.034 | [12] -0.093 | [13] -0.165 | [14] -0.021 | [15] 0.026 | [16] -0.023 | [17] -0.032 | [18] 0.067 | [19] -0.103 | [20] -0.05

PPP2R5A (UniProt Q15172)
UniProt Q15172, sequence (Q15172 whole entry, looked up): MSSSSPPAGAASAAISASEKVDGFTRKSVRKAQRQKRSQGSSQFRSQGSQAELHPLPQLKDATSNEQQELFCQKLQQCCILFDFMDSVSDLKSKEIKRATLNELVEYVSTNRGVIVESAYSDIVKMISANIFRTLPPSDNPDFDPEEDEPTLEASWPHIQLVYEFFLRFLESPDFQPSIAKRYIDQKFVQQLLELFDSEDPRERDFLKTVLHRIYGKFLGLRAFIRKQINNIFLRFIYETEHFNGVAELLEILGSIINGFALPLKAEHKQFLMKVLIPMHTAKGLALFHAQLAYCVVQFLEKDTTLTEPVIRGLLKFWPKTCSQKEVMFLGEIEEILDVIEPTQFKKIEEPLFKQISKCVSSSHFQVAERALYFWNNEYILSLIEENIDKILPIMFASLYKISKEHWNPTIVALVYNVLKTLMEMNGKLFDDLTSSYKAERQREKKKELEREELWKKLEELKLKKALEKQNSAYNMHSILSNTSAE
inactive: [1] -0.008 | [2] 0.027 | [3] -0.075 | [4] -0.039 | [5] -0.205 | [6] 0.006 | [7] 0.032 | [8] 0.006 | [9] -0.179 | [10] 0.012 | [11] 0.098 | [12] 0.009 | [14] -0.013 | [15] 0.094 | [16] 0.106 | [17] 0.114 | [18] -0.059 | [19] -0.044 | [20] -0.021
active: [13] -0.254

PGGHG (UniProt Q32M88)
UniProt Q32M88, sequence (Q32M88 whole entry, looked up): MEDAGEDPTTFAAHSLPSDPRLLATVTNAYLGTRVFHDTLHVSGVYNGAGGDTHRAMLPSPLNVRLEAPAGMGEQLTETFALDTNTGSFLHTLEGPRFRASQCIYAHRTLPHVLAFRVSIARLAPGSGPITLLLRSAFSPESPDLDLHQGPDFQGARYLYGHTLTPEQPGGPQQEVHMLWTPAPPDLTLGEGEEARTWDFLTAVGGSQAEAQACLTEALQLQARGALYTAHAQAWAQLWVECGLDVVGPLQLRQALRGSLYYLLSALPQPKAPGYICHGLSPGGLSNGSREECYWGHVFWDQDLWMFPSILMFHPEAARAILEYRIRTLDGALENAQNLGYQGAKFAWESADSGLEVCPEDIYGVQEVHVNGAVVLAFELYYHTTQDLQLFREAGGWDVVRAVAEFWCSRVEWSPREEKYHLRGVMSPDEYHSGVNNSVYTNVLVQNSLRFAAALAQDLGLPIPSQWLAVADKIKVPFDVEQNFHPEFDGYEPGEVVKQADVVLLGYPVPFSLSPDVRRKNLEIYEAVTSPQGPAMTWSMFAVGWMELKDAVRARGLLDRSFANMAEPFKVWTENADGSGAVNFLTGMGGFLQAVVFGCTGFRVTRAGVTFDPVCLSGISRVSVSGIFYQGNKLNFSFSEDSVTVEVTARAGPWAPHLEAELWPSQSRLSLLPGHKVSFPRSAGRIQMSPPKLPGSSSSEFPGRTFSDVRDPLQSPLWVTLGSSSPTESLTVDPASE
inactive: [1] -0.036 | [2] -0.001 | [3] 0.012 | [4] 0.023 | [5] 0.009 | [6] -0.078 | [7] -0.152 | [8] 0.058 | [9] -0.077 | [10] 0.047 | [11] -0.036 | [12] -0.155 | [13] -0.051 | [14] 0.083 | [15] -0.033 | [16] 0.019 | [17] -0.009 | [18] 0.073 | [19] -0.076 | [20] 0.058

PCYT1B (UniProt Q9Y5K3)
UniProt Q9Y5K3, sequence (Q9Y5K3 whole entry, looked up): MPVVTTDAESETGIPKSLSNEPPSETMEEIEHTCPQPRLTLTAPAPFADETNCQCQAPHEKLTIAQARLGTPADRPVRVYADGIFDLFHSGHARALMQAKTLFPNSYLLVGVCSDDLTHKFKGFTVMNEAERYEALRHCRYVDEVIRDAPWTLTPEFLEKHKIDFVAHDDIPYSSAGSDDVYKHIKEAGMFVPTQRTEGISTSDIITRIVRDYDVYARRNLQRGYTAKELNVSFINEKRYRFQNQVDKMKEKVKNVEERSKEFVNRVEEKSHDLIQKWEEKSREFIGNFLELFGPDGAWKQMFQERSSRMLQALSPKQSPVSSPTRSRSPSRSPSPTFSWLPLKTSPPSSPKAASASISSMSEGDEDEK
inactive: [1] -0.193 | [2] -0.068 | [4] -0.105 | [5] -0.142 | [6] -0.089 | [7] -0.024 | [8] -0.037 | [9] -0.053 | [10] 0.168 | [11] -0.019 | [12] -0.007 | [13] -0.218 | [14] -0.03 | [15] 0.043 | [16] -0.038 | [17] 0.084 | [18] 0.077 | [19] -0.231 | [20] -0.025
active: [3] -1.28

PEA15 isoform 2 (UniProt Q15121)
UniProt Q15121, sequence (Q15121 whole entry, looked up): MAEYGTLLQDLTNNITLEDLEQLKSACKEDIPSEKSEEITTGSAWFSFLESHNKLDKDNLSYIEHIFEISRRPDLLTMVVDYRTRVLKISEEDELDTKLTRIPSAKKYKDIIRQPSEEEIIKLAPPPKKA
inactive: [1] -0.077 | [2] -0.008 | [3] 0 | [5] -0.026 | [6] -0.004 | [7] 0.036 | [8] 0.021 | [9] 0.04 | [10] 0.054 | [11] 0.021 | [12] -0.118 | [13] -0.103 | [14] 0.016 | [15] 0.075 | [16] -0.009 | [17] 0.049 | [18] 0.045 | [19] -0.067 | [20] -0.209
active: [4] -0.4

PIP4K2B (UniProt P78356)
UniProt P78356, sequence (P78356 whole entry, looked up): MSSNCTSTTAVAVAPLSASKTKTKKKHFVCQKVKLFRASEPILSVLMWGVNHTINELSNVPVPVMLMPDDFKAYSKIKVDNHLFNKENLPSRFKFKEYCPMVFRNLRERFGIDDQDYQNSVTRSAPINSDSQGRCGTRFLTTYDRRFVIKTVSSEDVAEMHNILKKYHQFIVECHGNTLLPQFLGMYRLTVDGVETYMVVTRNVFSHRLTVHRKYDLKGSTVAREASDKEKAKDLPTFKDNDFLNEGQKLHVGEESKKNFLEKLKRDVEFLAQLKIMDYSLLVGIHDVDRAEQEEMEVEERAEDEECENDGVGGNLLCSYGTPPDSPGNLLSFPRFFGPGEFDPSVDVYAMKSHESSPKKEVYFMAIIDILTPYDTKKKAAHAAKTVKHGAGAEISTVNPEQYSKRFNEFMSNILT
active: [6] 0.538
inactive: [1] 0.258 | [2] 0.011 | [3] 0.085 | [4] 0.05 | [5] 0.139 | [7] 0.055 | [8] 0.172 | [9] -0.03 | [10] -0.083 | [11] 0.06 | [12] 0.083 | [13] -0.053 | [14] 0.118 | [15] 0.096 | [16] 0.053 | [17] -0.009 | [18] 0.202 | [19] 0.044 | [20] 0.069

PHF5A (UniProt Q7RTV0)
UniProt Q7RTV0, sequence (Q7RTV0 whole entry, looked up): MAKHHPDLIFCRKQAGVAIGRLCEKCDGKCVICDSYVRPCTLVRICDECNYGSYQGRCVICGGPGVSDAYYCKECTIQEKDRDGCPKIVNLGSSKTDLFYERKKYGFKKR
inactive: [1] -0.097 | [2] -0.047 | [3] -0.018 | [4] 0.012 | [5] 0.102 | [6] 0.086 | [7] -0.031 | [8] 0.03 | [9] 0.031 | [10] -0.025 | [11] -0.004 | [12] 0.009 | [13] 0.101 | [14] 0.051 | [15] -0.017 | [16] -0.08 | [17] 0.014 | [18] 0.082 | [19] -0.024 | [20] -0.003

PPP2R5C isoform 4 (UniProt Q13362)
inactive: [1] -0.032 | [2] -0.019 | [3] -0.05 | [4] -0.025 | [5] -0.058 | [6] -0.008 | [7] 0.037 | [8] 0.052 | [9] -0.093 | [10] 0.095 | [11] -0.035 | [12] 0.079 | [13] -0.064 | [14] -0.065 | [15] 0.012 | [16] -0.033 | [17] 0.055 | [18] -0.015 | [19] -0.022 | [20] 0.058

PRKACA (UniProt P17612)
active: [4] 0.71
inactive: [1] -0.044 | [2] 0.107 | [3] -0.038 | [5] -0.107 | [6] -0.051 | [7] 0.01 | [8] -0.117 | [9] -0.036 | [10] 0.066 | [11] 0.097 | [12] 0.048 | [13] -0.132 | [14] -0.025 | [15] -0.019 | [16] 0.02 | [17] 0.023 | [18] -0.051 | [19] 0.05 | [20] -0.067

PSMD3 (UniProt O43242)
inactive: [1] 0.129 | [2] 0.032 | [3] 0.008 | [4] 0.089 | [5] 0.004 | [6] -0.012 | [7] -0.064 | [8] -0.018 | [9] 0.025 | [10] -0.019 | [11] -0.027 | [12] 0.009 | [13] -0.032 | [14] 0.041 | [15] -0.02 | [16] -0.009 | [17] -0.009 | [18] 0.008 | [19] 0.014 | [20] -0.082

PPM1G (UniProt O15355)
inactive: [1] 0.001 | [2] 0.048 | [3] -0.041 | [4] -0.05 | [5] -0.097 | [6] 0 | [7] 0.096 | [8] 0.117 | [9] -0.133 | [10] 0.105 | [11] -0.147 | [12] -0.086 | [13] -0.018 | [14] -0.181 | [15] 0.017 | [16] 0.079 | [17] 0.033 | [18] 0.031 | [19] -0.114 | [20] -0.102
